HT1080 IDH1KD tx: HT-1080 IDH1 knockdown cell toxicity (counter line); HT-1080 IDH1 knockdown viability, ATP luminescence, 48 h; Potency, µM (doses to about 46.1 µM), inactives show at the highest dose activity, negative = toxicity, actives largely listed as cytotoxic; 360,000 compounds, 2% hits; AID 686971;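 further: 0% = DMSO wells and -100% = cell-free medium wells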
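HT-1080-IDH1KD cells (IDH1 knocked down), 750/well in RPMI with 5% FBS, treated with compound 48 h at 37 degrees C. Viability by CellTiter-Glo luminescence, normalised to DMSO and no-cell wells; concentration-response curves classed.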
SW480 rereplic: induces DNA re-replication in SW480 colon adenocarcinoma cells | SW480 DNA re-replication, Hoechst DNA content imaging, 48 h | Potency, µM (highest dose often 46.1 µM), for inactives: top-dose re-replication activation, hits mostly activators | 340,000 compounds, 1.8% hits | AID 624297; further: % of control where 0% means no effect; nearly all actives have a fitted effect of over 55% in size
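Image-based read-out: total Hoechst fluorescence of nuclei (405 nm excitation, 500-530 nm emission), with hits raising the fraction of high-intensity nuclei. SW480 colon cells incubated 48 hr with compounds at 37 C.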
HT1080-NT tox: kills 2HG-producing HT-1080-NT fibrosarcoma cells; HT-1080-NT fibrosarcoma viability, CellTiter-Glo ATP luminescence, 48 h; AID 686970; 360,000 compounds, 1.6% hits; Potency, µM (series often up to 46.1 µM), for the others: at the top dose activity, negative = less viability, most hits filed as cytotoxic;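 further: NT is the 2HG producing partner of a matched IDH1 knockdown line; 0% = DMSO-treated cells and -100% = media-only wells without cells; nearly all actives have a fitted effect of over 55% in size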
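Read-out is CellTiter-Glo luminescence after 10 minutes at room temperature, following 48 hours' compound treatment of HT-1080-NT cells (750 cells/well, RPMI, 5% FBS, 37 degrees C).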
MCF10A rereplic: DNA re-replication induction in MCF 10a cells. AID 624296. MCF 10A DNA re-replication, Hoechst nuclear intensity, 48 h. Potency, µM (doses to about 46.1 µM), without a hit: top-dose activity, positive = re-replication, most hits filed as activators. 350,000 compounds, 2.9% hits; further: % of control where 0% means no effect; nearly all actives have a fitted effect of over 50% in size
KB-V1 MDR tox: KB-V1 MDR subline cytotoxicity. KB-V1 MDR cells viability, CellTiter-Glo, 72 h. Potency, µM (top dose mostly 46.1 µM), usual class: cytotoxic. 400,000 compounds, 3.4% hits. AID 1347076; further: on the % scale 0 is the no-effect control and ±100 the full control effect; nearly all actives have a fitted effect of over 60% in size
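Drug-selected KB-V1 cells, grown in DMEM lacking phenol red with 10% FBS, receive compound titrations; after three days at 37 degrees C, surviving cell ATP is quantified by CellTiter-Glo luminescence and responses normalized and curve-fitted.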
KB-3-1 tox: kills parental KB-3-1 adenocarcinoma cells | Potency, µM (series often up to 46.1 µM), usual class: cytotoxic | 400,000 compounds, 1.4% hits | KB-3-1 viability, CellTiter-Glo ATP luminescence, 72 h | AID 1347075; further: on the % scale 0 is the no-effect control and ±100 the full control effect; nearly all actives have a fitted effect of over 60% in size
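Viability of parental KB-3-1 cells, measured by CellTiter-Glo luminescence, followed a 72 h incubation at 37 °C with pinned compounds in phenol-red-free DMEM containing 10% FBS.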
* = called active by the depositor; i = inactive; ? = inconclusive; / = no result given. This is a sample that favours compounds with a hit; in the whole collection about 8% have one here. The call rests on the fitted dose curve; in most records, active means well fitted curve in the direction sought with a large enough effect; inconclusive means small, poorly fitted or top-dose-only effect, or another doubt; inactive means no such curve, though single readings can be large; an effect the other way counts as inactive or inconclusive. Potency means the concentration at half of the fitted maximal effect.

SMILES	HT1080 IDH1KD tx	SW480 rereplic	HT1080-NT tox	MCF10A rereplic	KB-V1 MDR tox	KB-3-1 tox
COc1ccc(-n2nnnc2SCC(=O)NC2CC2)cc1	-3%	-24%	2%	-8%	i	i
CCOC(=O)c1ccn(-c2nc(-c3cccc(OC)c3)cc(C(F)(F)F)n2)n1	/	/	/	/	i	i
Cc1cnn(CCC(=O)NNC(=S)Nc2ccccc2)c1	8.9µM*	?	7.1µM*	-19%	?	i
O=c1c(Br)ccc(Br)cc1Br	5.2µM*	?	3.7µM*	?	i	6.5µM*
Cc1ccc2nc(CN3CCN(S(=O)(=O)c4ccccc4)CC3)oc2c1	/	/	/	/	i	i
O=C(COc1cccc(Br)c1)Nc1ccc(Cl)c(S(=O)(=O)N2CCOCC2)c1	-10%	-1%	16µM*	?	?	i
CCCN(Cc1nnc(-c2cccs2)o1)C(=O)c1cccc(S(=O)(=O)N2CCOCC2)c1	-3%	-4%	5%	-5%	23µM*	i
CCOC(=O)c1oc2ccccc2c1NC(=O)Cc1cccs1	?	-4%	1%	4%	15µM*	i
O=C(NP(=O)(N1CCOCC1)N1CCOCC1)C1=C(N2CCOCC2)/C(=C\c2ccccc2)CC1	4%	?	5%	23µM*	i	i
COCC1CCN(C(=O)c2cc(COc3ccc4ncccc4c3)on2)CC1	-15%	1%	-2%	-3%	7.3µM*	?
CCOc1ccc(C(C#N)N2CCOCC2)cc1OC (stereo not drawn)	3%	-5%	4%	4%	i	i
O=c1c2oc3ccccc3c2n(Cc2ccc(Cl)cc2)c(=O)n1Cc1ccco1	/	/	/	/	i	i
COc1cc(CNC2CCCC2)cc(Cl)c1OCc1ccc(F)cc1	21µM*	12%	16µM*	?	?	?
CN1CCC(Oc2ccc(Sc3ccccc3)cc2)CC1	-18%	11%	-11%	31%	?	?
Cc1ccc(SCc2ccc(C(=O)NCc3ccncc3)cc2)cc1	-15%	8%	-14%	-8%	18µM*	i
CC(=O)c1cccc(NC(=O)c2cc(=O)c3ccccc3o2)c1	7%	-13%	9%	-1%	i	i
COc1ccccc1NS(=O)(=O)c1ccc(NN=C2CCCCC2)c([N+](=O)[O-])c1	-3%	12%	-11%	5%	16µM*	i
CC(=O)Nc1c(Cl)cc2c(c1Cl)Cc1cc(C#N)ccc1-2	-14%	14%	-9%	1%	0.92µM*	1.2µM*
COc1ccc(C)cc1NC(=O)CCS(=O)(=O)c1cc2c3c(c1)CCN3C(=O)CC2	/	/	/	/	i	i
CN(C)c1ccc(CNC(=O)c2cc3ccccn3n2)cc1	/	/	/	/	i	i
O=C1OC(c2ccccc2)C2(CCCC2)C(=O)C12CCCC2 (stereo not drawn)	-4%	-1%	5%	-1%	i	i
CC(=O)c1ccc(-c2cnc3c(NC=O)cc(-c4ccc(S(C)(=O)=O)cc4)cn23)cc1	6.5µM*	/	?	/	i	i
COc1ccc(NC(=O)[C@H](Cc2c[nH]c3ccccc23)NC(=O)[C@@H]2Cc3ccccc3CN2)cc1	?	?	?	15µM*	i	i
Cc1ccc(-c2nc(C)c(CCNC(=O)C(=O)Nc3cc(C)ccc3C)s2)cc1	/	/	/	/	i	i
CC(C)(C)n1nnnc1C(c1cccnc1)N(Cc1ccccc1)Cc1ccco1 (stereo not drawn)	5%	14%	11%	6%	?	i
CCN1CCN(Cc2nc3cc(NC(=O)c4ccccc4[N+](=O)[O-])ccc3n2CC)CC1	/	/	/	/	i	i
CCCS(=O)(=O)c1ncc(Cl)c(C(=O)Nc2sc3c(c2C(=O)NCC)CCCC3)n1	/	/	/	/	i	?

Screening results from PubChem BioAssay.
